The panel holds about 83,000 compounds, 20% with a hit somewhere; the sample as a whole holds those more often.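 Testing used 96-well plates and a 48-hour single-concentration exposure. Example: -40 means 40% of the starting cells died.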 Active and inactive are the calls of the source. How the source made its calls: active means growth percent below 10; inactive means the rest.
Key:
Test in all cases: NCI-60 one-dose screen, 48 h (100 = growth as untreated, 0 = no growth, -100 = all killed)
Conditions in all cases: 10 µM unless noted
SK-MEL-2 melanoma = system: SK-MEL-2 melanoma
EKVX NSCLC = system: EKVX NSCLC
SN12C renal = system: SN12C renal
UO-31 renal = system: UO-31 renal
TK-10 renal = system: TK-10 renal
ACHN renal = system: ACHN renal
A498 renal = system: A498 renal
CCRF-CEM leukemia = system: CCRF-CEM leukemia
MOLT-4 leukemia = system: MOLT-4 leukemia
SR leukemia = system: SR leukemia
RPMI-8226 leukemia = system: RPMI-8226 leukemia
OVCAR-8 ovarian = system: OVCAR-8 ovarian
OVCAR-5 ovarian = system: OVCAR-5 ovarian
OVCAR-4 ovarian = system: OVCAR-4 ovarian
SK-OV-3 ovarian = system: SK-OV-3 ovarian
IGROV1 ovarian = system: IGROV1 ovarian
OVCAR-3 ovarian = system: OVCAR-3 ovarian
HS 578T breast = system: HS 578T breast
NCI/ADR-RES ovarian = system: NCI/ADR-RES ovarian
T-47D breast = system: T-47D breast

Measured: growth

CC(/C=C/c1ccccc1)=N/NC(=O)c1ccncc1
inactive: SK-MEL-2 melanoma 106% | EKVX NSCLC 107% | SN12C renal 99.8% | UO-31 renal 89% | TK-10 renal 105% | ACHN renal 111% | A498 renal 95% | CCRF-CEM leukemia 92.5% | MOLT-4 leukemia 92.2% | SR leukemia 88.9% | RPMI-8226 leukemia 99.9% | OVCAR-8 ovarian 101% | OVCAR-5 ovarian 114% | OVCAR-4 ovarian 105% | SK-OV-3 ovarian 105% | IGROV1 ovarian 103% | OVCAR-3 ovarian 109% | HS 578T breast 99.6% | NCI/ADR-RES ovarian 107% | T-47D breast 99%

O=S(=O)(O)c1ccc(N=NSc2ccc3ccccc3c2)cc1
inactive: SK-MEL-2 melanoma 92.4% | EKVX NSCLC 99.4% | SN12C renal 107% | UO-31 renal 71% | TK-10 renal 103% | ACHN renal 95.3% | A498 renal 107% | CCRF-CEM leukemia 89.8% | MOLT-4 leukemia 94.2% | SR leukemia 104% | RPMI-8226 leukemia 91.7% | OVCAR-8 ovarian 108% | OVCAR-5 ovarian 106% | OVCAR-4 ovarian 101% | SK-OV-3 ovarian 112% | IGROV1 ovarian 93.2% | OVCAR-3 ovarian 98.6% | HS 578T breast 98.7% | NCI/ADR-RES ovarian 96.4% | T-47D breast 82.2%

COc1ccc2c(c1)Oc1nc(N)c(C#N)c(N)c1C2Sc1ccc(SC)cc1 (stereo not given)
inactive: EKVX NSCLC 32.6% | SN12C renal 21.7% | A498 renal 95.4% | OVCAR-8 ovarian 21.2% | OVCAR-5 ovarian 112% | OVCAR-4 ovarian 37.2% | SK-OV-3 ovarian 94.4% | HS 578T breast 67.7% | NCI/ADR-RES ovarian 62.9%
active: SK-MEL-2 melanoma -25.6% | UO-31 renal 5.13% | TK-10 renal -16.4% | ACHN renal -66.3% | CCRF-CEM leukemia -2.59% | MOLT-4 leukemia 0.548% | SR leukemia -17.5% | RPMI-8226 leukemia 2.48% | IGROV1 ovarian 0.493% | OVCAR-3 ovarian -63.3% | T-47D breast -7.13%

COc1cc2c(cc1OCCCOc1cc3c(cc1OC)C(=O)N1CC(F)(F)C[C@H]1C=N3)N=C[C@@H]1CC(F)(F)CN1C2=O
active: A498 renal -66.6% | CCRF-CEM leukemia -33.1% | MOLT-4 leukemia -8.82% | SR leukemia -12.1% | RPMI-8226 leukemia -30.7% | IGROV1 ovarian 0.757% | HS 578T breast -8.37%
inactive: SK-MEL-2 melanoma 34.7% | EKVX NSCLC 49.2% | SN12C renal 35.8% | UO-31 renal 30% | TK-10 renal 11.3% | ACHN renal 24.7% | OVCAR-8 ovarian 17.8% | OVCAR-5 ovarian 14.2% | OVCAR-4 ovarian 35.2% | SK-OV-3 ovarian 46.2% | OVCAR-3 ovarian 22.8% | NCI/ADR-RES ovarian 76.9% | T-47D breast 27.7%

Oc1ccccc1-c1nc2c3ccccc3c3ccccc3c2o1
inactive: SK-MEL-2 melanoma 110% | EKVX NSCLC 78.8% | SN12C renal 83% | UO-31 renal 61% | TK-10 renal 162% | ACHN renal 91.1% | A498 renal 114% | CCRF-CEM leukemia 82.1% | MOLT-4 leukemia 95.3% | SR leukemia 73.7% | RPMI-8226 leukemia 75.5% | OVCAR-8 ovarian 89% | OVCAR-5 ovarian 114% | OVCAR-4 ovarian 76.4% | SK-OV-3 ovarian 90.4% | IGROV1 ovarian 74.1% | OVCAR-3 ovarian 97.2% | HS 578T breast 89.5% | NCI/ADR-RES ovarian 94.5% | T-47D breast 78.9%

C=C1C(=O)O[C@H]2[C@H]1CC/C(COC(=O)c1cccnc1)=C\CC[C@@]1(C)O[C@@H]21
inactive: SK-MEL-2 melanoma 88.3% | EKVX NSCLC 71.8% | SN12C renal 51.8% | UO-31 renal 69.9% | TK-10 renal 63.1% | ACHN renal 45.2% | A498 renal 102% | MOLT-4 leukemia 71.5% | SR leukemia 21% | RPMI-8226 leukemia 28.5% | OVCAR-8 ovarian 86.4% | OVCAR-5 ovarian 73.8% | OVCAR-4 ovarian 70% | SK-OV-3 ovarian 86.1% | IGROV1 ovarian 64.8% | OVCAR-3 ovarian 26.4% | HS 578T breast 89.9% | NCI/ADR-RES ovarian 93.5% | T-47D breast 55.7%
active: CCRF-CEM leukemia 3.51%

Cc1cc(O)cc(O)c1N=NC1=NCCS1
inactive: SK-MEL-2 melanoma 98.3% | EKVX NSCLC 96.5% | SN12C renal 109% | UO-31 renal 89.9% | TK-10 renal 135% | ACHN renal 97.3% | CCRF-CEM leukemia 101% | MOLT-4 leukemia 94.1% | SR leukemia 97.1% | RPMI-8226 leukemia 106% | OVCAR-8 ovarian 101% | OVCAR-5 ovarian 101% | OVCAR-4 ovarian 102% | SK-OV-3 ovarian 97.2% | IGROV1 ovarian 104% | OVCAR-3 ovarian 104% | HS 578T breast 116% | NCI/ADR-RES ovarian 103% | T-47D breast 92.5%
active: A498 renal -6.58%

CN1C(=O)c2cc(Cl)nc3c(NC(=O)c4cccc(Cl)c4)c(Cl)c(NC(=O)c4cccc(Cl)c4)c1c23
inactive: EKVX NSCLC 27.4% | TK-10 renal 39.9% | A498 renal 96.6% | RPMI-8226 leukemia 38.4% | OVCAR-5 ovarian 88.7% | SK-OV-3 ovarian 86.4% | NCI/ADR-RES ovarian 27.5% | T-47D breast 22.1%
active: SK-MEL-2 melanoma -39% | SN12C renal -43.2% | UO-31 renal -61.8% | ACHN renal -61.7% | CCRF-CEM leukemia 7.27% | MOLT-4 leukemia -19.9% | SR leukemia -44.7% | OVCAR-8 ovarian 2.78% | OVCAR-4 ovarian -22.7% | IGROV1 ovarian -66.2% | OVCAR-3 ovarian -52.7% | HS 578T breast -12.3%

O=[N+]([O-])c1ccc(Oc2ccc(-c3ccccc3)cc2)cc1
inactive: SK-MEL-2 melanoma 103% | EKVX NSCLC 85.1% | SN12C renal 96.6% | UO-31 renal 79.5% | TK-10 renal 88.5% | ACHN renal 101% | A498 renal 84.5% | CCRF-CEM leukemia 78.3% | MOLT-4 leukemia 70.4% | SR leukemia 77.8% | RPMI-8226 leukemia 75.2% | OVCAR-8 ovarian 92.1% | OVCAR-5 ovarian 99.2% | OVCAR-4 ovarian 69.6% | SK-OV-3 ovarian 92.6% | IGROV1 ovarian 85.3% | OVCAR-3 ovarian 99.3% | HS 578T breast 93.2% | NCI/ADR-RES ovarian 91.8% | T-47D breast 60.6%

COc1ccc(-c2cc(-c3nnc(SCC(=O)Nc4ccc(C(C)=O)cc4)o3)c3ccccc3n2)cc1
inactive: SK-MEL-2 melanoma 40.1% | EKVX NSCLC 23.2% | A498 renal 18.3% | CCRF-CEM leukemia 32.7% | MOLT-4 leukemia 23% | OVCAR-5 ovarian 71.4% | SK-OV-3 ovarian 17.8%
active: SN12C renal -40.5% | UO-31 renal -70.7% | TK-10 renal -28.8% | ACHN renal -11.6% | SR leukemia -19.5% | RPMI-8226 leukemia -19.8% | OVCAR-8 ovarian -21% | OVCAR-4 ovarian -49.6% | IGROV1 ovarian 9.74% | OVCAR-3 ovarian -20.6% | HS 578T breast -8.38% | NCI/ADR-RES ovarian 6.03% | T-47D breast 0.593%

O=c1[nH]c2ccccc2cc1-c1nc2ccc(Cl)cc2[nH]1
inactive: SK-MEL-2 melanoma 18.7% | EKVX NSCLC 22.6% | SN12C renal 48.4% | UO-31 renal 45.7% | TK-10 renal 37.5% | ACHN renal 27% | A498 renal 48.3% | CCRF-CEM leukemia 13.7% | OVCAR-8 ovarian 57.7% | OVCAR-5 ovarian 100% | OVCAR-4 ovarian 51% | SK-OV-3 ovarian 14% | IGROV1 ovarian 26.5% | OVCAR-3 ovarian 35.5% | HS 578T breast 46.1% | NCI/ADR-RES ovarian 74.4% | T-47D breast 35.1%
active: MOLT-4 leukemia -19.7% | SR leukemia 8.43% | RPMI-8226 leukemia -38.5%

CCC[S@](=O)c1ccc2nc(NC(=O)OC)[nH]c2c1
inactive: SK-MEL-2 melanoma 99.2% | EKVX NSCLC 95.3% | SN12C renal 100% | UO-31 renal 96.8% | TK-10 renal 91.7% | ACHN renal 103% | A498 renal 95.1% | CCRF-CEM leukemia 96.2% | MOLT-4 leukemia 79.6% | SR leukemia 75.3% | RPMI-8226 leukemia 96.4% | OVCAR-8 ovarian 84.9% | OVCAR-5 ovarian 101% | OVCAR-4 ovarian 104% | SK-OV-3 ovarian 74.5% | IGROV1 ovarian 97.1% | OVCAR-3 ovarian 104% | HS 578T breast 102% | NCI/ADR-RES ovarian 106% | T-47D breast 87.7%

CCOC(=O)c1c(C)nc2c(c1N)/C(=C/c1cccs1)C(=O)N2Cc1ccccc1
active: SR leukemia 9.76% | RPMI-8226 leukemia -21.2%
inactive: SK-MEL-2 melanoma 60% | EKVX NSCLC 82% | SN12C renal 73.2% | UO-31 renal 45.6% | TK-10 renal 90.1% | ACHN renal 79.7% | A498 renal 70.2% | CCRF-CEM leukemia 29.8% | MOLT-4 leukemia 18.8% | OVCAR-8 ovarian 70.7% | OVCAR-5 ovarian 119% | OVCAR-4 ovarian 82.3% | SK-OV-3 ovarian 96.6% | IGROV1 ovarian 48% | OVCAR-3 ovarian 53.2% | HS 578T breast 93.2% | NCI/ADR-RES ovarian 79% | T-47D breast 43%

COc1cc2c(Nc3ccc(NC(=O)Nc4ccc(Cl)c(C(F)(F)F)c4)c(Cl)c3)ncnc2cc1OCCCN1CCN(C)CC1
active: SK-MEL-2 melanoma -37.9% | CCRF-CEM leukemia -15.4% | MOLT-4 leukemia -43.7% | SR leukemia -40.5% | RPMI-8226 leukemia -39% | OVCAR-4 ovarian -9.14% | IGROV1 ovarian -2.58% | HS 578T breast -8.65%
inactive: EKVX NSCLC 52.5% | SN12C renal 18.6% | UO-31 renal 54.9% | TK-10 renal 20.5% | ACHN renal 35% | A498 renal 39.7% | OVCAR-8 ovarian 13% | OVCAR-5 ovarian 31% | SK-OV-3 ovarian 20.4% | OVCAR-3 ovarian 11% | NCI/ADR-RES ovarian 93.3% | T-47D breast 22.2%

C#C[C@@]1(O)[C@@H](CO)O[C@@H](n2ccc3c(N)ncnc32)[C@@H]1O
inactive: CCRF-CEM leukemia 13.3% | SR leukemia 12.1% | OVCAR-5 ovarian 25.6% | OVCAR-3 ovarian 18.2% | HS 578T breast 51.6%
active: SK-MEL-2 melanoma -8.72% | EKVX NSCLC -4.75% | SN12C renal -12.3% | UO-31 renal -14.7% | TK-10 renal 3.25% | ACHN renal 3.47% | A498 renal -53.2% | MOLT-4 leukemia -1.22% | RPMI-8226 leukemia 4.21% | OVCAR-8 ovarian -21.7% | OVCAR-4 ovarian 0.622% | SK-OV-3 ovarian -7.62% | IGROV1 ovarian 4.28% | NCI/ADR-RES ovarian -9.78% | T-47D breast -34%
